Screening results (PubChem BioAssay)
TNF death inh: inhibitors of TNF-alpha triggered necroptosis, primary screen, cell-based, Jurkat FADD-/-, single concentration; 0.068% of 220,000 active; AID 463075, 2010; activation (protection from cell death), % at 10 µM; Jurkat FADD-/- TNF necroptosis rescue, ATP luminescence, 24 h; 0 = TNF only, 100 = no-TNF cells;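 active = activation, meaning protection from cell death, of at least 50% relative to plate controls; inactive = activation below 50%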;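 also: necroptosis triggered by 40 ng/mL TNF-alpha added together with compound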
Bim-Mcl-1: inhibitors of Bim peptide binding to Mcl-1, primary screen, biochemical, bead-based flow cytometry, multiplex; Induced myeloid leukemia cell differentiation protein Mcl-1 (Homo sapiens), Q07820; Bim peptide-Mcl-1 binding; inhibition, % at 10 µM; 0.1% of 190,000 active; AID 1009, 2008; in the data active = inhibition above about 40%
Target sequence (Q07820 whole entry, looked up): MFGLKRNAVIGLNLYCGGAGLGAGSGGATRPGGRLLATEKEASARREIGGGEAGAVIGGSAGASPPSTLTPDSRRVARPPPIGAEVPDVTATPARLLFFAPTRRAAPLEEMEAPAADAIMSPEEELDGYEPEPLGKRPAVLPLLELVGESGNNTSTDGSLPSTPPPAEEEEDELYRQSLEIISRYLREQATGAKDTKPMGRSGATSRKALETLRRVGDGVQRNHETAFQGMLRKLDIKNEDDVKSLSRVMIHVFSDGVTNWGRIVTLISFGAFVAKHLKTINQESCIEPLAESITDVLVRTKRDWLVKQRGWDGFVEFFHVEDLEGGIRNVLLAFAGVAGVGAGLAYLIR
MCL1-BIM inh: inhibitors of MCL1 binding to BIM-BH3, primary screen, biochemical, fluorescence polarization | 0.68% of 320,000 active | Induced myeloid leukemia cell differentiation protein Mcl-1 (Homo sapiens), Q07820 | inhibition, % at 10.9 µM | GST-MCL1 / FITC-Bim-BH3 fluorescence polarization;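 active = inhibition above the mean inhibition of all tested compounds plus 3 SD, set per campaign, cut at about 40% in these data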;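 also: higher means more loss of mP so more displacement of Bim peptide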
Mcl1 Bid PPI: Mcl-1/Bid binding inhibitors, primary screen, biochemical, TR-FRET, 1536-well. Induced myeloid leukemia cell differentiation protein Mcl-1 (Homo sapiens), Q07820. TR-FRET Mcl-1/Bid-Dy647 peptide binding. inhibition, % at 21.7 µM. 0.97% of 220,000 active;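 active = compounds that cut the binding signal by more than half at the single screening dose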;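 also: His-tagged Mcl-1 with europium anti-His antibody binding Bid BH3 peptide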
Mcl1-Noxa inh: Mcl-1/Noxa binding inhibitors, primary screen, biochemical, TR-FRET, 1536-well; inhibition, % at 21.7 µM; TR-FRET Mcl-1/Noxa peptide binding, 2 h; AID 1022, 2008; 1.5% of 220,000 active; Induced myeloid leukemia cell differentiation protein Mcl-1 (Homo sapiens), Q07820;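 active = compounds that cut the protein-peptide binding signal by more than 50% relative to plate controls in a single-dose test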;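 also: His-tagged Mcl-1 with rhodamine Noxa BH3 peptide and terbium anti-His antibody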
zVAD death inh: inhibitors of zVAD-triggered necroptosis, primary screen, L929 cells. 0.38% of 220,000 active. viability rescue, % at 10 µM. L929 zVAD necroptosis rescue, ATP luminescence, 24 h; with zVAD 60 µM;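 active = activation, scaled between plate controls, above about 75%, limit read from the data; inactive = activation under that limit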
Each line names hits and unclear results; the compound was inactive in the other large screens; ! = a repeat was not active. Shown are actives, neighbours in structure and some others; about 2.4% of the full set was active somewhere.

CCCOc1ccc(-c2cc(C(=O)NCC3CCCO3)c3ccccc3n2)cc1 (stereo not given)	none
O=S(=O)(Nc1cc(Sc2cccc3cccnc23)c(O)c2ccccc12)c1ccc(F)cc1	Mcl1-Noxa inh 51
CCOc1ccc(/C=N/n2cc(-c3ccccc3)[nH]c2=S)cc1	Mcl1-Noxa inh 52.8
O=c1cc(-c2ccc([N+](=O)[O-])cc2)nc2cc(-c3ccc(F)cc3)[nH]n12	Mcl1-Noxa inh 64.6
CCOC(=O)CSc1n[nH]c(-c2cccnc2)n1	Mcl1-Noxa inh 53
NC(Cc1c[nH]c2ccccc12)C(=O)NCc1ccccc1 (stereo not given)	none (no result: TNF death inh, Bim-Mcl-1, Mcl1 Bid PPI, Mcl1-Noxa inh, zVAD death inh)
O=C(Nc1ccc(F)cc1)c1nc[nH]c1C(=O)Nc1ccc([N+](=O)[O-])cc1	Mcl1 Bid PPI 62.3, Mcl1-Noxa inh 62.5
Cc1c(OCC(F)(F)F)ccnc1CS(=O)c1nc2ccccc2[nH]1 (stereo not given)	Mcl1-Noxa inh 70.0!
Oc1ccc(N2CCN(c3ncnc4sc(-c5ccccc5)cc34)CC2)cc1	Mcl1-Noxa inh 87.2 (no result: MCL1-BIM inh)
COc1ccccc1CNC(=O)CCCn1nc(C)n2ccnc2c1=O	none (no result: TNF death inh, Bim-Mcl-1, Mcl1 Bid PPI, Mcl1-Noxa inh, zVAD death inh)
COc1ccc(C(=O)Nc2ccc(NC(C)=O)cc2)cc1S(=O)(=O)N1CCCC1	none (no result: TNF death inh, Bim-Mcl-1, Mcl1 Bid PPI, Mcl1-Noxa inh, zVAD death inh)
CC(C)CN1CCN(Cc2ccc3ncccc3c2)CC1CCO (stereo not given)	none
COc1ccc(-n2c(SCC#N)nc3c(sc(=S)n3-c3ccccc3)c2=O)c(OC)c1	none (no result: TNF death inh, Bim-Mcl-1, Mcl1 Bid PPI, Mcl1-Noxa inh, zVAD death inh)
Cc1ccccc1-c1noc(C(C)NC(=O)c2ccco2)n1 (stereo not given)	none (no result: TNF death inh, Bim-Mcl-1, Mcl1 Bid PPI, Mcl1-Noxa inh, zVAD death inh)
Cc1cc(C)c(NC(=O)CN2C(=O)CC(C)S(=O)(=O)c3ccccc32)c(C)c1 (stereo not given)	none (no result: TNF death inh, Bim-Mcl-1, Mcl1 Bid PPI, Mcl1-Noxa inh, zVAD death inh)
O=C(Cc1ccccc1)NNc1c2ccccc2nc2ccccc12	none
O=c1c2ccccc2oc2cc(-c3ccc(CN4CCOCC4)cc3)ccc12	none (no result: TNF death inh, Bim-Mcl-1, Mcl1 Bid PPI, Mcl1-Noxa inh, zVAD death inh)
O=C(Cn1ccc2ccccc2c1=O)NCC(=O)N1CCN(c2ccc(F)cc2)CC1	none (no result: TNF death inh, Bim-Mcl-1, Mcl1 Bid PPI, Mcl1-Noxa inh, zVAD death inh)
COCCOC(=O)c1[nH]c2c(c1C)C(=O)CC(c1ccc(F)cc1)C2 (stereo not given)	none
COc1ccc(-n2c(Cc3cccn3C)nnc2SCC(=O)NCc2ccccc2Cl)cc1	Mcl1 Bid PPI 65
O=C(Nc1cccc(S(=O)(=O)N2CCOCC2)c1)c1c2c(nc3ccccc13)CCC2	Mcl1-Noxa inh 73.8
O=C(NCCN1CCN(c2ccccc2)CC1)c1ccc2c(c1)[nH]c(=S)n1c3ccccc3nc21	Mcl1-Noxa inh 51
COc1ccc(CCC(=O)NCCOc2ccccc2Cl)cc1	none (no result: TNF death inh, Bim-Mcl-1, Mcl1 Bid PPI, Mcl1-Noxa inh, zVAD death inh)
O=c1n(S(=O)(=O)c2cccc3cccnc23)c2ccccc2n1S(=O)(=O)c1cccc2cccnc12	Mcl1 Bid PPI 91.4
O=C(Nc1ccc(F)c(F)c1)c1ccccc1	none (no result: TNF death inh, Bim-Mcl-1, Mcl1 Bid PPI, Mcl1-Noxa inh, zVAD death inh)
CC(=O)c1cccc(NC(=O)C(Sc2ncnc3ccccc23)c2ccccc2)c1 (stereo not given)	Mcl1 Bid PPI 56
Cc1cc(NS(=O)(=O)c2ccc(NC(=O)c3ccccc3C)cc2)no1	none (no result: TNF death inh, Bim-Mcl-1, Mcl1 Bid PPI, Mcl1-Noxa inh, zVAD death inh)
O=C(O)c1ccc2ncsc2c1	Mcl1 Bid PPI 92, Mcl1-Noxa inh 56 (no result: Bim-Mcl-1)
Cc1ccc(S(=O)(=O)N(OCc2ccccc2)C(C)C(=O)O)cc1 (stereo not given)	none (no result: TNF death inh, Bim-Mcl-1, Mcl1 Bid PPI, Mcl1-Noxa inh, zVAD death inh)
CC(C)N1CC(C(=O)Nc2cc(Cl)cc(Cl)c2)CC1=O (stereo not given)	none (no result: TNF death inh, Bim-Mcl-1, Mcl1 Bid PPI, Mcl1-Noxa inh, zVAD death inh)
O=C(Nc1ccc(Br)cc1)c1ccc(N2C(=O)C3CC=CCC3C2=O)cc1 (stereo not given)	Mcl1-Noxa inh 58.5
Cc1cc2cc(CNS(=O)(=O)c3ccccc3)ccc2n1C	MCL1-BIM inh 46.5
O=C(O)CSc1cc(C(=O)c2ccccc2O)cn2c(=O)c3c(-c4ccccc4)csc3nc12	Mcl1-Noxa inh 86
COc1ccccc1C(=O)Nc1ccnn1C1CCN(C)CC1	none (no result: TNF death inh, Bim-Mcl-1, Mcl1 Bid PPI, Mcl1-Noxa inh, zVAD death inh)
COc1cc(/C=N/NC(=O)CN(Cc2ccccc2)S(=O)(=O)c2ccc3c(c2)OCCO3)ccc1O	none
N=c1c(C(=O)NCc2ccc3c(c2)OCO3)cc2c(=O)n3ccccc3nc2n1Cc1cccnc1	Mcl1-Noxa inh 74
Cc1ccccc1OCC(=O)Nc1ccc2c(c1)C(=O)c1ccccc1C2=O	Mcl1-Noxa inh 67.4
CC(=O)Nc1sc(N/N=C/c2ccc(O)cc2)nc1-c1ccc(C)cc1	Mcl1-Noxa inh 89.2 (no result: Bim-Mcl-1)
CCOC(=O)N1CCC(NC(=O)C2CCN(S(=O)(=O)c3c(C)noc3C)CC2)CC1	Mcl1 Bid PPI 55
CC(=O)Nc1ccc(NC(=O)C2CCN(C(=O)c3cccs3)CC2)cc1	none
COc1ccc(NC(=O)c2ccccc2NC(=O)COc2ccccc2)cc1	Mcl1 Bid PPI 53.5
Cc1ccc(C(=O)CN(CCC(=O)O)S(=O)(=O)c2ccc([N+](=O)[O-])cc2)cc1	none (no result: TNF death inh, Bim-Mcl-1, Mcl1 Bid PPI, Mcl1-Noxa inh, zVAD death inh)
